The nature of experiment [1]: qHTS assay to identify small molecule agonists of the vitamin D receptor (VDR) signaling pathway - cell viability counter screen (AID 743224). Note: series mostly up to about 63 µM; nearly all actives have a fitted effect of over 50% in size. The method in brief:
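Compounds were pin-transferred onto VDR-bla cells plated 4 h earlier; following 16 h incubation at 37C, cell viability was quantified by CellTiter-Glo luminescence after 30 min at room temperature.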
(In qHTS, concentration-response curves come from the screen itself.)

Experiment [2] can be described thus: qHTS assay to identify small molecule antagonists of the vitamin D receptor (VDR) signaling pathway - cell viability counter screen (AID 743225). Note: nearly all actives have a fitted effect of over 50% in size. The method in brief: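 Luminescent cell viability (CellTiter-Glo) in VDR-bla HEK 293T cells after 16 h compound exposure at 37C in the presence of 3 nM final 1-alpha,25-dihydroxy vitamin D3.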
Experiment [3] can be described thus: qHTS assay to identify small molecule agonists of the NFkB signaling pathway (AID 1159509; active = well fitted curve in the direction sought with a large enough effect in the signal ratio in the repeat runs, not every such curve was filed as active; the % refers to the signal ratio; note: series mostly up to about 61 µM). The gist of the method:
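Readout: FRET fluorescence, 405 nm excitation, 460/530 nm emission; beta-lactamase expression disrupts FRET. Cells: ME-180 stably carrying NF-kB-driven bla reporter. Compound exposure 5 hr, 37 C, 5% CO2.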

Experiment [4] can be described thus: qHTS assay to identify small molecule agonists of the NFkB signaling pathway - cell viability counter screen (AID 1159515; calls by dose curve; note: series mostly up to about 61 µM; nearly all actives have a fitted effect of over 55% in size). The method in brief: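 Parallel cytotoxicity counter screen in ME-180 cells carrying an NFkB-response-element beta-lactamase reporter, 2,000 cells/well. Compound exposure lasted 5 hr at 37 C, 5% CO2. Cell viability was quantified by CellTiter-Glo luminescence.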

The nature of experiment [5]: qHTS assay to identify small molecule agonists of the endoplasmic reticulum stress response signaling pathway (AID 1159516; active = well fitted activation curve with a large enough effect in the signal ratio in the repeat runs, not every such curve was filed as active; the % refers to the signal ratio). The method in brief:
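Using a HeLa line with an ESRE-driven beta-lactamase gene, agonist activity was measured by FRET substrate fluorescence (460 and 530 nm emission) after cells were treated with compounds for 5 hr at 37 C and 5% CO2.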

Experiment [6] can be described thus: qHTS assay to identify small molecule agonists of the endoplasmic reticulum stress response signaling pathway - cell viability counter screen (AID 1159517; calls by dose curve;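 note: HeLa cells carrying an ER stress response element beta-lactamase reporter; series mostly up to about 61 µM; nearly all actives have a fitted effect of over 50% in size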). The gist of the method:
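Cytotoxicity of test compounds toward ESRE-bla HeLa cells was assessed after 5 hr exposure. The luminescent CellTiter-Glo signal was measured 30 min after reagent addition.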

A short description of experiment [7]: qHTS assay to identify small molecule antagonists of the retinoid-related orphan receptor gamma (ROR-gamma) signaling pathway - cell viability counter screen (AID 1159520). Note: nearly all actives have a fitted effect of over 50% in size. The gist of the method: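 Tet-on ROR gamma CHO cells (1,000/well) were plated 4 hr, given compounds in DMSO for 2 hr at 37 C, then induced with 1 uM final doxycycline for 16 hr. Viability was read as ATP by CellTiter-Glo luminescence after 30 min.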

In experiment [8] the target is Nuclear receptor ROR-gamma (Homo sapiens) (UniProt P51449). Briefly: qHTS assay to identify small molecule antagonists of the retinoid-related orphan receptor gamma (ROR-gamma) signaling pathway (AID 1159521). The method in brief:
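CHO cells expressing RORγ under a TET-on promoter, luciferase under RORE control. Dox 1 uM final, 16 h; compounds added 2 h prior. Luminescence decrease measured.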

Experiment [9] can be described thus: qHTS assay to identify small molecule agonists of the AP-1 signaling pathway - cell viability counter screen (AID 1159525; calls by dose curve; note: nearly all actives have a fitted effect of over 55% in size). The method in brief: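 Each titration point was normalised to DMSO and tetra n-octyl ammonium bromide controls. The read was Cell Titer Glo luminescence after 30 min at RT, following 5 h compound exposure of ME-180 AP-1-bla cells at 37 °C.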

Experiment [10] in a line: qHTS assay to identify small molecule agonists of the AP-1 signaling pathway (AID 1159526; calls by dose curve).
Experiment [11] has as its target Retinoic acid receptor RXR-alpha (Homo sapiens) (UniProt P19793). Put plainly: qHTS assay to identify small molecule agonists of the RXR signaling pathway (AID 1159527; calls by dose curve; note: nearly all actives have a fitted effect of over 35% in size). The method in brief:
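Beta-lactamase reporter assay, agonist format. Engineered HEK 293T line, charcoal-stripped FBS at 2%, overnight (16 hr) exposure, fluorescence at 460 and 530 nm after 405 nm excitation.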

Experiment [12] can be described thus: qHTS assay to identify small molecule agonists of the RXR signaling pathway - cell viability counter screen (AID 1159529). The method in brief:
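Same-well viability check after the LiveBLAzer FRET read: CellTiter-Glo added, luminescence measured after 30 min at room temperature. Reporter HEK 293T cells had been treated with compounds for 16 hr following a 5 hr preincubation.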

A short description of experiment [13]: qHTS assay to identify small molecule antagonists of the retinoid acid receptor (RAR) signaling pathway - cell viability counter screen (AID 1159551). Note: nearly all actives have a fitted effect of over 35% in size. The gist of the method:
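ATP-based viability, C3RL4 cells, 6 h at 37 C with 1 uM final retinol co-added after compound; luminescence read 30 min post CellTiter-Glo, RT.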

The nature of experiment [14]: qHTS assay to identify small molecule antagonists of the retinoic acid receptor (RAR) signaling pathway (AID 1159552; note: nearly all actives have a fitted effect of over 50% in size). The method in brief:
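Readout: luciferase luminescence, 30 min post-reagent at RT. Setup: C3RL4 RARE reporter cells, compounds plus retinol 1 uM final, 6 hr incubation at 37 C and 5% CO2.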

Experiment [15] can be described thus: qHTS assay to identify small molecule antagonists of the estrogen related receptor (ERR) signaling pathway from Tox21 library - cell viability counter screen (AID 1224834). Note: nearly all actives have a fitted effect of over 30% in size. The method in brief: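 Compounds in DMSO were pinned onto ERR cells that had been incubated for 6 h, and the plates were held at 37 C for 17.5 h. CellTiter-Fluor reagent was then added and fluorescence was measured after 30 min.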

Experiment [16] in a line: qHTS assay to identify small molecule agonists of the retinoic acid receptor (RAR) signaling pathway (AID 1159553). Note: potency is the fitted concentration of half-maximal effect. The gist of the method: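 Quantitative high-throughput format: the Tox21 10K library was tested on C3RL4 RARE-luciferase cells for 6 hr at 37 C and 5% CO2, with luminescence measured after a 30 min room-temperature reagent step.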
A short description of experiment [17]: qHTS assay to identify small molecule antagonists of the estrogen related receptor (ERR) signaling pathway - cell viability counter screen (AID 1224818). Note: series mostly up to about 46 µM. The gist of the method: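 Quantitative high-throughput viability counter screen in ERR cells. Compounds (DMSO) incubated 17.5 h at 37 C; read-out was CellTiter-Fluor fluorescence.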
Experiment [18] in a line: qHTS assay to identify small molecule agonists of the estrogen related receptor (ERR) signaling pathway (AID 1224820). The method in brief: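 Luminescence readout (One-Glo, 30 min RT) from NTP-supplied ERR cell line exposed to compounds for 18 h at 37 C. Cells seeded 2,000 per well and pre-incubated 6 h before pin-tool compound transfer.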
In experiment [19] the test system is estrogen-related receptor alpha (ERRalpha) with PGC-1alpha coactivator, human. Briefly: qHTS assay to identify small molecule antagonists of the estrogen related receptor signaling pathway with the pleiotropic PPARgamma coactivator (PGC) (AID 1224821; calls by dose curve). The method in brief:
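PGC/ERR reporter cells; 6 h pre-incubation 37 C/5% CO2; pin-tool compound in DMSO, 18 h 37 C; One-Glo added, 30 min RT; luminescence read. qHTS antagonist mode.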

A short description of experiment [20]: qHTS assay to identify small molecule agonists of the estrogen related receptor signaling pathway with the pleiotropic PPARgamma coactivator (PGC) (AID 1224823). The gist of the method:
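Luminescence readout (One-Glo, 30 min RT) from PGC/ERR cell line treated 18 h at 37 C with pin-tool-delivered DMSO compound solutions; cells plated 6 h before dosing. Quantitative HTS format.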

Records with an inconclusive call do not appear. The source made the active and inactive calls. Unless noted, calls come from the whole dose curve; as a rule, active = well fitted curve in the direction sought with a large enough effect in the repeat runs; inconclusive = weak or mixed curves; inactive = no such curve, though single readings can be large; an effect the other way counts as inactive or inconclusive.

Retinoic acid receptor RXR-alpha (Homo sapiens), sequence (P19793 whole entry, looked up): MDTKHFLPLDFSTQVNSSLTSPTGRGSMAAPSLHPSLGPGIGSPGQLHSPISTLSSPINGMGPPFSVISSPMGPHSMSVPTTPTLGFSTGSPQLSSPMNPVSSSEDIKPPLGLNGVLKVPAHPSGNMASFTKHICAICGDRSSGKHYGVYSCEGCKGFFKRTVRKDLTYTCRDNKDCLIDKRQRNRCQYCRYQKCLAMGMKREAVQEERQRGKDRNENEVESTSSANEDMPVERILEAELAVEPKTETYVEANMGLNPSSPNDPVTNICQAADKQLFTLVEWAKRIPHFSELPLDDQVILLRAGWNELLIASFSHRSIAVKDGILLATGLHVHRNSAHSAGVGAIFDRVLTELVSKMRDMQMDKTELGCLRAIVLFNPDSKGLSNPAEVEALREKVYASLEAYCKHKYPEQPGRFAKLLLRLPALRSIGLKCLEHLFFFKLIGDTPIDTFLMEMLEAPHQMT

For the molecule `Cc1cccc2nccnc12`, the Potency result in experiment [1], in experiment [6], in experiment [11] and in experiment [15] was “inactive” each time. Further, the result in experiment [2], in experiment [3], in experiment [4], in experiment [5], in experiment [7] and in experiment [8] was inactive. For the same molecule, the call in experiment [9], in experiment [10], in experiment [12], in [13] and in [14] was inactive.
For the molecule `CC1COc2ccccc2N1` (stereo unspecified), the Potency entry in [1], in experiment [6], in experiment [11] and in [15] was “inactive” in each case. Also, the result in experiment [2], in experiment [3], in experiment [4], in experiment [5], in experiment [7] and in experiment [8] was inactive. Moreover, the molecule was classed as inactive in experiment [9], in [10], in [12], in experiment [13] and in [14].
For `O=C(OCC(O)CO)c1ccccc1Nc1ccnc2c(C(F)(F)F)cccc12` (stereo unspecified), the Potency result in [1], in experiment [6], in experiment [11] and in experiment [16] was “inactive” throughout. Moreover, the result in experiment [2], in experiment [3], in [4], in [5], in [7] and in experiment [8] was inactive. Besides, the call in experiment [9], in experiment [10], in experiment [12] and in experiment [13] was inactive.
In the case of `CN(CCOc1ccc(NS(C)(=O)=O)cc1)CCc1ccc(NS(C)(=O)=O)cc1`, the result in experiment [3], in experiment [4], in experiment [5], in [7], in experiment [8] and in [9] was inactive. Further, the outcome in experiment [10], in experiment [12], in experiment [13] and in experiment [17] was inactive. Besides, the Potency entry in [6] and in [11] was “inactive” throughout.
Consider `COc1cc(N)ccc1C`, for which the molecule was called inactive in [2], in experiment [3], in [4], in experiment [5], in [7] and in experiment [8]. For the same molecule, the outcome in experiment [9], in [10], in [12], in experiment [13] and in experiment [14] was inactive. For the same molecule, the Potency result in experiment [6], in [11] and in experiment [16] was “inactive” in each case.
Turning to `CC(C)(C)OC(=O)c1ccc(O)cc1`, the Potency entry in experiment [1], in [6], in experiment [11] and in [15] was “inactive” in each case. For the same molecule, the call in experiment [3], in experiment [4], in [5], in experiment [7], in [8] and in experiment [9] was inactive. The outcome in experiment [10], in experiment [12], in experiment [13] and in experiment [14] was inactive.
For `C=CC(OCC)OCC`, the Potency result in experiment [1], in experiment [6], in experiment [11] and in [15] was “inactive” throughout. Moreover, the molecule was called inactive in [2], in experiment [3], in experiment [4], in experiment [5], in experiment [7] and in experiment [8]. Moreover, the call in [9], in experiment [10], in [12], in experiment [13] and in experiment [14] was inactive.
For the molecule `Cc1cccc(C)c1OCC(C)N` (stereo unspecified), the Potency result in experiment [1], in experiment [6] and in [11] was “inactive” throughout. For the same molecule, the call in experiment [2], in [3], in experiment [4], in experiment [5], in [7] and in [8] was inactive. The call in experiment [9], in experiment [10], in experiment [12], in experiment [13], in [17] and in experiment [18] was inactive. Moreover, the call in [19] and in [20] was inactive.
`CCCCCCOc1ccccc1C(N)=O`: the Potency result in [1], in experiment [6], in [11] and in [15] was “inactive” in each case. Besides, the outcome in experiment [2], in experiment [3], in experiment [4], in experiment [5], in experiment [7] and in experiment [8] was inactive. Further, the molecule was classed as inactive in [9], in experiment [10], in [12] and in experiment [13]. Moreover, the Potency in [16] was 13.3 µM (active).
